Data from PubChem BioAssay AID1463 (National Center for Advancing Translational Sciences (NCATS), 2008).
The whole screen tested about 280,000 compounds, of which about 2,600 (0.93%) were called active. Roughly 8% stayed inconclusive and do not appear here. The call rests on the fitted dose curve; in most records, active means well fitted curve in the direction sought with a large enough effect; inconclusive means small, poorly fitted or top-dose-only effect; inactive means flat fitted curve, though single readings scatter. The entries come from a sample that favours actives as a whole. A call without a number means that no potency is given here.

Test: Counterscreen qHTS for Inhibitors of Tau Fibril Formation, Fluorescence Polarization; further: nearly all actives have a fitted effect of over 55% in size
Conditions: tau K18 P301L (four-repeat tau fragment) Alexa594 fluorescence, heparin fibrillization; series mostly up to 57.7 µM
Method in brief: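 Human K18 P301L tau (15 uM unlabeled plus 0.24 uM Alexa 594-labeled, final) in 100 mM sodium acetate pH 7 was mixed with compound and 20 uM heparin and incubated 6 hr at 37 C.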
Potency means the concentration at half of the fitted maximal effect; tags describe the fitted curve by direction and shape or compound fluorescence and quenching.

| Compound | Potency |
| --- | --- |
| CCc1ccc(S(=O)(=O)Nc2cc3c(C(=O)OCc4ccccc4)c(C)oc3c3ccccc23)cc1 | inactive |
| CCn1c2ccccc2c2cc(NC(=O)Nc3ccc([N+](=O)[O-])cc3C)ccc21 | 8.91 µM [quencher] (active) |
| NC(=O)c1ccc(NC(=O)COC(=O)c2c3c(nc4ccccc24)/C(=C\c2ccc4c(c2)OCO4)CCC3)cc1 | 8.91 µM [quencher] (active) |
| Cc1ccc(Nc2nc(-c3ccc(O)cc3O)cs2)nc1 | 8.91 µM [quencher] (active) |
| CCC(=O)N1CCc2cc(Br)cc(S(=O)(=O)CCC(=O)NCCc3ccc(OC)c(OC)c3)c21 | inactive |
| COCCNC(=O)c1ccccc1NS(=O)(=O)c1ccc(C)c([N+](=O)[O-])c1 | inactive |
| O=C(CCCN1C(=O)/C(=C\c2ccco2)SC1=S)Nc1cccc2ccccc12 | inactive |
| CCCCN(CC)CCCNC(=O)c1nn(C)c2c1CSc1ccccc1-2 | inactive |
| CCc1nnc(NC(=O)C2CCCN2S(=O)(=O)c2ccccc2)s1 (stereo unspecified) | inactive |
| Cn1nnc2c(N3CCN(c4ccccc4)CC3)ncnc21 | inactive |
| CSc1nc(Nc2ccc(F)cc2)cc(-c2ccccc2)n1 | 7.08 µM [quencher] (active) |
| O=C(CSc1nc2ccccc2s1)Nc1ccc(C(=O)O)cc1 | inactive |
| CCC1=Nc2cc(C(=O)NCCCOC(C)C)ccc2Sc2ccc(C)cc21 | inactive |
| O=S(=O)(c1ccc2nc(N3CCN(c4cccc(Cl)c4)CC3)ccc2c1)N1CCCCC1 | inactive |
| CCOC(=O)c1[nH]c(C)c(CCC(=O)N2CCN(c3ccccc3)CC2)c1C | inactive |
| CC(NC(=O)COC(=O)c1ccc2c(c1)OCO2)c1ccccc1 (stereo unspecified) | inactive |
| Cc1ccc(NC(=O)NC(C)c2c(-n3cccc3)sc(C)c2C)c(C)c1 (stereo unspecified) | inactive |
| COc1ccc(CCNC(=O)Cn2c(=O)cc(C(F)(F)F)c3c(C)nn(C)c32)c(OC)c1 | inactive |
| CCc1ccc(C2C(C(=O)Nc3ccccc3)=C(C)Nc3c(C(=O)Nc4ccc(C)cc4)cnn32)cc1 (stereo unspecified) | inactive |
| CCN(CC)CC(=O)c1c[nH]c2ccc(OC)cc12 | inactive |
| C=CCCC(=O)Nc1nc(C)c(-c2csc(Nc3ccc(Cl)cc3)n2)s1 | 12.6 µM [quencher] (active) |
| CC(=O)N1CCCc2cc(S(=O)(=O)N3CCC(C(=O)NCc4ccc(F)cc4)CC3)ccc21 | inactive |
| O=C1Cc2cc(S(=O)(=O)Nc3ccc(OC(F)(F)F)cc3)cc3c2N1CCC3 | inactive |
| Cn1c(=O)c2c(nc(NCCc3ccccc3)n2Cc2ccccc2Br)n(C)c1=O | inactive |
| Cc1ccc(CSc2nc3ccsc3c(=O)n2CCC(C)C)cc1 | inactive |
| CCOC(=O)c1c(NC(=O)CSc2cn(CC)c3ccccc23)sc2c1CCC2 | inactive |
